Results on 66 compounds are retold here after ChEMBL document CHEMBL3988442, “University of Dundee, Small-Polar-MMV Screening Library” (2021).

About 13,000 (27%) of roughly 48,000 compounds showed an effect of 50% or more. The list shows a part of the results.

The test system of this assay is Wolbachia pipientis. In words: Anti-Wolbachia Cell-Based Screen. In kind it is functional. Details: scale not given: in the data most compounds retested in dose-response had high values. Conditions: 5 µM.
With `CC(c1ccccc1)n1c(SCC(=O)O)nnc1-c1ccn[nH]1` (stereo unspecified), the “Percent Effect” value is reported as -4.886%.
As for `CC(C)Cc1ncc2c(n1)CN(C(=O)c1ccc(Cn3ccnc3)o1)C2`, the figure is -18.35%.
Under `O=C(COc1ccccc1C(F)(F)F)NCCNC(=O)c1ccccc1` stands -6.371%.
Under `O=C(NC1CCCN(c2ccc(OC(F)F)cc2)C1)c1c[nH]nn1` (stereo unspecified) stands -1.773%.
As to `CCOCC(O)CN1CCN(C(=O)c2cccc(OC)c2)CC1` (stereo unspecified), the “Percent Effect” value worked out at 88.95%.
Under `CCOC(=O)CNC(=O)N1CCOC(Cc2ccc(OC)cc2)C1` (stereo unspecified) stands -5.818%; under `COC[C@]12COC[C@H]1CN(C(=O)c1ccc(F)cc1C)C2`, -9.416%; under `CCCOC(=O)C(C)Sc1nnnn1C1CCOCC1` (stereo unspecified), -23.26%.
Take `Cc1cc(C(C)(O)CNC(=O)c2ccc(Br)o2)c(C)o1` (stereo unspecified): the “Percent Effect” value is on record as -12.89%.
As for `C=C(C)CNC(=O)C1CCCN(C2CCN(C(C)C)CC2)C1` (stereo unspecified), the figure is -1.601%.
As for `CCOc1ncccc1CNC(=O)N1CCCC1c1ccncc1` (stereo unspecified), the figure is 0.3129%; as for `O=C(C1CC=CC1)N1CC[C@@H]2O[C@@H](COCC3CCOCC3)CC[C@@H]21`, -9.606%; as for `CS(=O)(=O)N1CCC(c2nnc(Cn3ccnc3)n2C2CC2)CC1`, -22.9%.
As for `CCn1ncc2c1C(COCC1CC1)N(Cc1c(C)noc1C)CC2.O=C(O)C(F)(F)F.O=C(O)C(F)(F)F` (stereo unspecified), the figure is -2.948%.
In the case of `Cc1cc(C2CCCN2c2ncc(C(N)=O)cc2Cl)no1` (stereo unspecified), the “Percent Effect” value is -5.991%.
Under `O=C1CC(N(C(=O)c2ccccc2Br)C2CC2)C(=O)N1` (stereo unspecified) stands -20.12%.
Under `O=C(c1ccccc1N1CCOCC1)N1CCCC(n2cccn2)C1` (stereo unspecified) stands -2.451%.
As for `c1ccc2oc(N3CCCCC3Cn3cncn3)nc2c1` (stereo unspecified), the figure is -11.74%; as for `O=C(c1ccncc1)N1CC[C@@H](O)[C@@H](O)[C@H](N2CCC(F)(F)CC2)C1`, 113.1%; as for `CC(c1ccco1)N(C(=O)CNc1ccc(C#N)cc1)C1CC1` (stereo unspecified), -9.874%.
Consider `Cc1ncnc(N2CCN(C(=O)C3CC4(CCNCC4)CN3)CC2)c1C` (stereo unspecified), for which the “Percent Effect” value is given as -0.6445%.
Under `CN(C)CCNC(=O)c1cc2n(n1)CCN(C(=O)CC(C)(C)C)C2` stands 4.361%; under `O=S(=O)(c1ccc2c(c1)OCCO2)N1CCc2ccccc2C1`, 119.9%; under `c1ccc(Cn2cc(CNCC3CCCN3c3cccnn3)cn2)cc1` (stereo unspecified), 20.91%.
As for `CC(c1ccncc1)N(C)C(=O)NCCOc1ccc(C#N)cc1` (stereo unspecified), the “Percent Effect” value is recorded as 100.4%.
Turning to `CNc1cc(C)nc(NC2CCCN(C3Cc4ccccc4C3)C2)n1` (stereo unspecified), the “Percent Effect” value is recorded as 9.514%.
Turning to `CC(=O)N1C[C@@H](c2ccsc2)[C@@H]2CN(Cc3ccccc3Cl)CC[C@@H]21`, the “Percent Effect” value came out at 132.7%.
For the compound `Cc1cc(C[C@@H]2COC[C@@H]2NC(=O)CN2CCCCCC2)on1`, the “Percent Effect” value is 40.3%.
Under `COc1cc(N2CCCC(c3nccn3Cc3ccncc3)C2)ncn1` (stereo unspecified) stands 26.87%; under `CCn1ccnc1CN1CCC(=O)N(CC2CC2)C(C(C)C)C1` (stereo unspecified), -13.21%; under `CN1CC(=O)N(C2CCCNC2)Cc2c(NC3CCC3)ncnc21` (stereo unspecified), 103.9%.
On to `OCCNc1nccc(-c2c[nH]nc2-c2cccnc2)n1`, for which the “Percent Effect” value was found to be 121.3%.
As for `CC(C)CNC(=O)[C@H]1CCS(=O)(=O)[C@@H]2CN(Cc3cccc(Cl)c3)C[C@H]12.O=C(O)C(F)(F)F`, the figure is 11.74%; as for `CCOc1cc(C(=O)NS(=O)(=O)c2cccc(C#N)c2)ccc1OC`, 121%; as for `c1cnnc(N2CCCC(NCc3nc(C4CC4)no3)C2)c1` (stereo unspecified), 9.898%.
Turning to `CCSc1ccc(C(=O)N2CC[C@](C)(O)[C@H](C)C2)s1`, the “Percent Effect” value is 109.4%.
With `O=C(NS(=O)(=O)Cc1ccc(F)cc1)C1CCOc2ccccc21` (stereo unspecified), the “Percent Effect” value was determined as -4.826%.
Under `O[C@H]1[C@H](n2cc(CN3CCCC3)nn2)c2ccccc2C12CCNCC2` stands -10.15%.
As for `CC(=O)c1cccc(NC(=O)NCCOCC2CC2)c1`, the figure is 4.489%; as for `Cc1nnc(Cn2cc(I)cc(C)c2=O)o1`, 62.5%.
As for `Cc1cccc(CN2CCc3[nH]nc(C(=O)N4CCNC(=O)C4)c3C2)n1.O=C(O)C(F)(F)F`, the figure is -67.35%.
For the compound `Cc1cc(C)c2[nH]c(CN3CCCC(N4CCOCC4)C3)cc(=O)c2c1` (stereo unspecified), the “Percent Effect” value is 0.1169%.
As for `CC1CCCCN1C(=O)c1ccc(Br)s1` (stereo unspecified), the figure is 10.55%; as for `COc1ccc(CN2CC3(CCNCC3)CCC2=O)c(F)c1F`, -14.66%; as for `CS(=O)(=O)c1ccc(C(=O)N2CCCC(n3ccnc3)C2)cc1` (stereo unspecified), 96.86%.
Under `Cc1ccc2c(c1)C(NCc1ncnn1C)CC2` (stereo unspecified) stands -32.91%.
Under `Cc1nc([C@@H]2C[C@@H]3CCN(C(=O)c4ccnnc4)C[C@H]3O2)sc1C` stands 3.729%.
Turning to `Cc1cc(C)cc(N2CCN(C(=O)CCN3C[C@@H]4CC[C@H]3C4)CC2=O)c1`, the “Percent Effect” value is recorded as 110.5%.
With `Cc1nc2c(c(N3CCC(CCn4cccn4)CC3)n1)CCNCC2`, the “Percent Effect” value was 1.957%.
As for `CC(C)C(NC(=O)NCC1(CO)CC1)c1nnc2n1CCC2` (stereo unspecified), the figure is 14.94%.
Under `Cc1csc(N2CCN(C(=O)CCNc3ncccn3)CC2)n1` stands -3.8%.
As for `CCNC(=O)N1CCC2(C1)c1ccccc1S(=O)(=O)N2CCOC` (stereo unspecified), the figure is 101.2%; as for `CCN1CCC(CNC(=O)C2(c3cccc(C)c3)CC2)C1` (stereo unspecified), -3.143%; as for `CC(C)CCN1CCN(Cc2nc(C(C)C)no2)CC1`, -7.959%.
`CCOCC1CN(Cc2ccc(OC)cc2)Cc2nn(C)cc21.O=C(O)C(F)(F)F` (stereo unspecified): the “Percent Effect” value is 11.5%.
As for `O=C(Nc1cc(C2CCOCC2)[nH]n1)c1cc[nH]n1`, the figure is -3.397%; as for `Cn1cc(C(=O)CC2CCCN2C(=O)c2ccc3[nH]ncc3c2)cn1` (stereo unspecified), -6.365%.
As for `O=C(Cc1ccsc1)N1C[C@@H]2OCCN(c3cnccn3)[C@@H]2C1.O=C(O)C(F)(F)F`, the figure is 19.14%; as for `CC(C)OCCN1CCC(Nc2nccnc2C#N)CC1`, 120.8%.
Under `CC1(C)Cc2nc(C(C)(C)C)ncc2C(NC(=O)Cc2nnn[nH]2)C1` (stereo unspecified) stands 84.56%.
Consider `Cc1nc(CN(C)C2CCN(Cc3nc4c(F)cccc4[nH]3)C2)no1` (stereo unspecified), for which the “Percent Effect” value was determined as 95.7%.
Under `COc1cnc(C2(O)CCN(C(=O)c3ccccn3)CC2)c(OC)n1` stands 107.9%; under `CC(=O)NCC(=O)N1C[C@H](OCc2cccnc2)[C@H]2COC[C@H]21`, -9.929%.
Under `CCNC(=O)N1CCC(NC(=O)NCCCc2cccc(F)c2)C1` (stereo unspecified) stands -2.549%; under `CCNc1cc2c(nn1)CCN(C(=O)c1cc3nc(C)ccc3o1)C2`, 0.3764%; under `Cc1cnc2n(c1=O)C(CC(=O)NCc1ccc(F)cc1)CS2` (stereo unspecified), 120.7%.
